Our source for the log2 fold change values is the supplement of paper PMC10849652.

About 8,800 targets were measured; listed, in parts, are those with a hit and a random draw of the rest. About 0.5% of all pairs of compound and target were hits. Unmarked numbers belong to inactive results.

Chain of UniProt Q9H089 (Q9H089 whole entry, looked up): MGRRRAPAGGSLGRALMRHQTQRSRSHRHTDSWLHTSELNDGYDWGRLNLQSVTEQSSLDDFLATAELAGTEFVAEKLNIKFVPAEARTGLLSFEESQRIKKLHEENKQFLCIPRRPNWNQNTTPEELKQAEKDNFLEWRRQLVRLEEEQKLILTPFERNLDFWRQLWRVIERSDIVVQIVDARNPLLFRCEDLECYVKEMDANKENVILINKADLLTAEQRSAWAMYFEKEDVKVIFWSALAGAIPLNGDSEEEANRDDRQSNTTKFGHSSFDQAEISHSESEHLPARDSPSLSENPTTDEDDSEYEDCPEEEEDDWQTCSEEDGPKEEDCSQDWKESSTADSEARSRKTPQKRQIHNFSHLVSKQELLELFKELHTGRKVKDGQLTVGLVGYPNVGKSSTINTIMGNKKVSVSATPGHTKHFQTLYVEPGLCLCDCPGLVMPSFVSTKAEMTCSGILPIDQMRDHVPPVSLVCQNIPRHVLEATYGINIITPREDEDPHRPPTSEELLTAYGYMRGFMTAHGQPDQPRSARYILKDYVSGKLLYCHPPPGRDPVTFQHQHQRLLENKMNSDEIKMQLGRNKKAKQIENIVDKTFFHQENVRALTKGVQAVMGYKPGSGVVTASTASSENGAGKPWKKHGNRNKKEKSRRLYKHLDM
Chain of UniProt Q9UFC0 (Q9UFC0 whole entry, looked up): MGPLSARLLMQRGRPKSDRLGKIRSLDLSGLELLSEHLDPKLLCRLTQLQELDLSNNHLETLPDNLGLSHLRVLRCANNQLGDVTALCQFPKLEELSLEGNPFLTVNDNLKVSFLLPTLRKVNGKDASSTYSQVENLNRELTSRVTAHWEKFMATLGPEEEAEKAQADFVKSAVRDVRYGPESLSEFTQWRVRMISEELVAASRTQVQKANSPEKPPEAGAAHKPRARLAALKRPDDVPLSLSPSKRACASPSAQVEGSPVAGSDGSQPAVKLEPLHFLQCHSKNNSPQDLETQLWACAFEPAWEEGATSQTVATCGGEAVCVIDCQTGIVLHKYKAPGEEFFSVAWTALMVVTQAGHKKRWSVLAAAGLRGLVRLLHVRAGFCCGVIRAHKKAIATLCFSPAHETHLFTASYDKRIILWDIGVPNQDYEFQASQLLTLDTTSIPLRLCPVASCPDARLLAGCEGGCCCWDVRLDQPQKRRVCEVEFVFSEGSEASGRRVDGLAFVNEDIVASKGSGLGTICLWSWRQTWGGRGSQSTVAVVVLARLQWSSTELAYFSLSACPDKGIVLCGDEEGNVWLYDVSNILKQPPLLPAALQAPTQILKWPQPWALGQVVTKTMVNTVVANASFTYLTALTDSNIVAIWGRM
Chain of UniProt Q6ZWT7 (Q6ZWT7 whole entry, looked up): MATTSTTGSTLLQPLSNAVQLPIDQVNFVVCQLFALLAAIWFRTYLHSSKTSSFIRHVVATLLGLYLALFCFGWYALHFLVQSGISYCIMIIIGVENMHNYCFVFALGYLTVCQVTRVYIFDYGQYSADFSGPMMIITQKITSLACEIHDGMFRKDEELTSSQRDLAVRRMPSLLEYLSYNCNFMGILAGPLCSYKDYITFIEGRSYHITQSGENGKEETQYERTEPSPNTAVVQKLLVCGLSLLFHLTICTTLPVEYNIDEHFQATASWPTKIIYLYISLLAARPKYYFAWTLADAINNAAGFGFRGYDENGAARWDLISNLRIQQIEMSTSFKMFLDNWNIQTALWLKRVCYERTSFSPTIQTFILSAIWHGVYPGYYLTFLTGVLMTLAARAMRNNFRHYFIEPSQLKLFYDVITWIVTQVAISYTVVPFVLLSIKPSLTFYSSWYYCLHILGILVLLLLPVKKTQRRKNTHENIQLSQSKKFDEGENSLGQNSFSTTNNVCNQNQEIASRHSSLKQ
Chain of UniProt Q96T76 (Q96T76 whole entry, looked up): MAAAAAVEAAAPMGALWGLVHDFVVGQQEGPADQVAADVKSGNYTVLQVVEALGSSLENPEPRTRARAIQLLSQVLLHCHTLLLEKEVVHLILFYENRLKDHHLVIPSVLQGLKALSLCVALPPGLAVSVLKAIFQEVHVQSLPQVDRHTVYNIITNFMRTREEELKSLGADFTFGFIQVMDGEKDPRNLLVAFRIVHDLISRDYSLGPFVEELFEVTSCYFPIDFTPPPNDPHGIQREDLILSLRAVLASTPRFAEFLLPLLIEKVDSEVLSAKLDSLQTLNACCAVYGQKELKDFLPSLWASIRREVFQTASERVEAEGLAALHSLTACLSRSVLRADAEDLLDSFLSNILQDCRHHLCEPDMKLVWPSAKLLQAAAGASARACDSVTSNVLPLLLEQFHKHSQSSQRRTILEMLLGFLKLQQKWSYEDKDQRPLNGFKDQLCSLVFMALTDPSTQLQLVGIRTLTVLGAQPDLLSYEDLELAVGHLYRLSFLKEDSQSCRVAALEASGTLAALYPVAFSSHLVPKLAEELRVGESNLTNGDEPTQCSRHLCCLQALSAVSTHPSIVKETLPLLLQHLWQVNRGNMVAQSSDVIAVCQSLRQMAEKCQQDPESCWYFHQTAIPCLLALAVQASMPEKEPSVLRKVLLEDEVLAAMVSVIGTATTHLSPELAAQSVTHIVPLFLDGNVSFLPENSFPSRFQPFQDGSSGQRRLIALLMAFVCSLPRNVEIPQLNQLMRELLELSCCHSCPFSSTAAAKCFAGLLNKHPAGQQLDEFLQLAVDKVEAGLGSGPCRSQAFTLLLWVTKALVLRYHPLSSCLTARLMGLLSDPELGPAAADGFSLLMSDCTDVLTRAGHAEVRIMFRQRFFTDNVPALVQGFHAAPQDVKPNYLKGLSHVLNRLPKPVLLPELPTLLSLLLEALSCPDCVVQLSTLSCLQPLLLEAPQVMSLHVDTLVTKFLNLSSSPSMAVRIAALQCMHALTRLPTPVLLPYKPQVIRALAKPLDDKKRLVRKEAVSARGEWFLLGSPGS
Chain of UniProt Q8IW41 (Q8IW41 whole entry, looked up): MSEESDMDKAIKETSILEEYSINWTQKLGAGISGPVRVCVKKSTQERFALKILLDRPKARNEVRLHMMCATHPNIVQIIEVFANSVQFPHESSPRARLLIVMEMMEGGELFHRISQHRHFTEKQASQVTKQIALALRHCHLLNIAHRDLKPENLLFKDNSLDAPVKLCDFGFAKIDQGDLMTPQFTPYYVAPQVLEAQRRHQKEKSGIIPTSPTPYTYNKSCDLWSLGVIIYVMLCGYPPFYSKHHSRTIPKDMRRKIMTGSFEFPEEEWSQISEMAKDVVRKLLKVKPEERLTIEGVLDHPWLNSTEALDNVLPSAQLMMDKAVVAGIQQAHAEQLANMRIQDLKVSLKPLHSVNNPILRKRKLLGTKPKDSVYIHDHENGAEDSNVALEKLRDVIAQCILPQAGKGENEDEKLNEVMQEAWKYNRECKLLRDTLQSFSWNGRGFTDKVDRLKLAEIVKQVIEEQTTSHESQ
Chain of UniProt Q96II8 (Q96II8 whole entry, looked up): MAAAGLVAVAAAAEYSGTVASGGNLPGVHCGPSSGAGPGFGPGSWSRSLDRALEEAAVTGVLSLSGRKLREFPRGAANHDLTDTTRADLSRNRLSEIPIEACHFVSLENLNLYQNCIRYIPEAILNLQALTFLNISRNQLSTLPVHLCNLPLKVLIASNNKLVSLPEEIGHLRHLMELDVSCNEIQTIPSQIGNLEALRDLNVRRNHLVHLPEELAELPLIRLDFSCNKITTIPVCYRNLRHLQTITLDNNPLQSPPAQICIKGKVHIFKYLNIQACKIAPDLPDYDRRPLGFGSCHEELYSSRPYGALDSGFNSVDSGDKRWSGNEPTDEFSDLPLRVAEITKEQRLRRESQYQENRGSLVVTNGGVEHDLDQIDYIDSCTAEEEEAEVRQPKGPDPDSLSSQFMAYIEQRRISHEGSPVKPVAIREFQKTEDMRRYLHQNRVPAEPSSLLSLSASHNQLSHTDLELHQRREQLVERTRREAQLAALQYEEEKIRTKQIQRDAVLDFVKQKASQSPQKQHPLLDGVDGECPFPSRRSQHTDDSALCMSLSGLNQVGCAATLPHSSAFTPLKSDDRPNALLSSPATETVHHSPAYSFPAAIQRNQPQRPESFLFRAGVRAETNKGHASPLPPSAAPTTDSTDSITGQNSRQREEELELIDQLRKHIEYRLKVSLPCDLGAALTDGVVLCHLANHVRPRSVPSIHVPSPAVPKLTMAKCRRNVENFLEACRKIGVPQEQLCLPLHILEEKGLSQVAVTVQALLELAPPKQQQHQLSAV
Chain of UniProt P53778 (P53778 whole entry, looked up): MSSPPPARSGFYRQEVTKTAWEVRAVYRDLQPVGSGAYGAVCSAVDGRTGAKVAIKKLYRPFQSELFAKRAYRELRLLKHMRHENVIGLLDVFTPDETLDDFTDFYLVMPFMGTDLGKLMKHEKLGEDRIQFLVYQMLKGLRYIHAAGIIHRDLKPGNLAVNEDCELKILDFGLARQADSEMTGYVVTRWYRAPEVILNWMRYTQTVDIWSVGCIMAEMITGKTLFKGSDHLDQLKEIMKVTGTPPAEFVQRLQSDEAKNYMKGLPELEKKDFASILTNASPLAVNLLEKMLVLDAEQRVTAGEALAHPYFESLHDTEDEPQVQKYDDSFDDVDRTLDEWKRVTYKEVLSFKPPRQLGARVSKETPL
Chain of UniProt P34949 (P34949 whole entry, looked up): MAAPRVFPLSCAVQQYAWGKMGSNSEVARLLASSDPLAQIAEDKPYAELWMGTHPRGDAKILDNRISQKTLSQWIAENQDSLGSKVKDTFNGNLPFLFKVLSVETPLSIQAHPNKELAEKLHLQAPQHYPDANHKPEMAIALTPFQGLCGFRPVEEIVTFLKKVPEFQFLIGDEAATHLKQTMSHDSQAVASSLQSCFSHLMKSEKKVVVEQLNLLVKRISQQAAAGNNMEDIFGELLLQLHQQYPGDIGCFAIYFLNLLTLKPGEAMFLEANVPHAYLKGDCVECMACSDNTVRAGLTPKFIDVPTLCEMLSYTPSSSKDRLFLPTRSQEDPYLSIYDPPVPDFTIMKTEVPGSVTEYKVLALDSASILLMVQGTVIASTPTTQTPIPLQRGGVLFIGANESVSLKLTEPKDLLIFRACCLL
Chain of UniProt Q13015 (Q13015 whole entry, looked up): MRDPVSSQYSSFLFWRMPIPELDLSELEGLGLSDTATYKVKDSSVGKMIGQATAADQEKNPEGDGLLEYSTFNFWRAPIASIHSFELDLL

Compound in the first test: C#Cc1cccc(Nc2ncnc3cc(OCCOC)c(OCCOC)cc23)c1 [erlotinib]
As to the kind of experiment: log2 fold change, soluble protein after heating vs DMSO (PISA); higher = thermal stabilisation; K562 lysate, 10 uM; active = over 0.2 and 3.5 SD of the protein, either way, in both replicates (recomputed). A digest of the protocol:
(§1)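 K562 pellets were dounce-homogenised in PBS pH 7.4 containing 1 mM MgCl2, and the crude extract, at 1 mg/mL protein, was exposed to 10 μM compound for 30 min. Aliquots were heated for 3 min across 48°C-58°C, pooled, brought to 0.5% NP-40 at 4°C and spun at 21,000xg for 90 min, with the supernatant taken as soluble protein. TMTpro 16plex LC-MS/MS with equalised channel sums quantified that protein. Values are log-two fold changes in thermal stability relative to solvent controls, taken from duplicates.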
With MORC3 (UniProt Q14149), the log2 fold change was 0.02.
The same measure, in the same setting: the value for LYRM4 (UniProt Q9HD34) was -0.009; that for MLLT11 (UniProt Q13015) was 0.053; that for LRCH3 (UniProt Q96II8) was 0.043.
Still for that read-out and setting: the value for KNOP1 (UniProt Q1ED39) was -0.018; that for MRPL46 (UniProt Q9H2W6) was -0.027.
As to LPIN1 isoform 7 (UniProt Q14693), the log2 fold change was 0.047.
Still for that read-out and setting: the value for MAPK12 (UniProt P53778) was 0; that for LSG1 (UniProt Q9H089) was 0.044.
Same read-out and setting: then MBOAT2 (UniProt Q6ZWT7), with -0.003; and MAPKAPK5 (UniProt Q8IW41), with -0.058; and LRWD1 (UniProt Q9UFC0), with -0.031.
For MPI (UniProt P34949), the log2 fold change is 0.02.
In the case of MMS19 isoform 8 (UniProt Q96T76), the log2 fold change is 0.026.
On the same count and under the same terms, the value for MRPL19 (UniProt P49406) was 0.02.

Compound in another test: C/C(=N\NC(=O)C1=CC(=CC=C1)S(=O)(=O)N2CCOCC2)/C3=C(C=CC(=C3)Cl)O
Described as above. The method, boiled down:
as §1
Consider KIF4A (UniProt O95239), for which the log2 fold change was -0.022.
The same measure, in the same setting: the value for MBLAC2 (UniProt Q68D91) was -0.042; that for MAP2K1 (UniProt Q02750) was 0.04; that for MIPEP (UniProt Q99797) was -0.06.
The same measure, in the same setting: the value for LARS (UniProt Q9P2J5) was 0.05; that for LSM8 (UniProt O95777) was 0.003.
For the target MAP2K7 isoform 4 (UniProt O14733), the log2 fold change was -0.034.
Consider MAPKAPK3 (UniProt Q16644), for which the log2 fold change was -0.088.
On to LARP4B (UniProt Q92615), for which the log2 fold change was 0.013.
As to MAPK6 (UniProt Q16659), the log2 fold change is 0.036.
Consider MAP11 (UniProt Q8WVR3), for which the log2 fold change was -0.018.
MICB, A0A140T979: the log2 fold change is 0.086.
Same read-out and setting: then LPCAT1 (UniProt Q8NF37), with -0.052.
Same read-out and setting: the value for METTL7A (UniProt Q9H8H3) was 0.043.
Still for that read-out and setting: then MAP4K4 isoform 3 (UniProt O95819), with -0.025; and LLGL1 (UniProt Q15334), with -0.06; and MAP3K4 (UniProt Q9Y6R4), with -0.027.
With KIF14 (UniProt Q15058), the log2 fold change was -0.06.
On the same count and under the same terms, the value for LAGE3 (UniProt Q14657) was 0.342 (active); that for KMT2A isoform 3 (UniProt Q03164) was 0.351; that for LUZP1 (UniProt Q86V48) was -0.06.
MRPL15 (UniProt Q9P015): the log2 fold change was -0.16.
Same read-out and setting: then MPZL1 (UniProt O95297), with 0.068; and MORC3 (UniProt Q14149), with -0.047; and LYRM4 (UniProt Q9HD34), with 0.016.
For MLLT11 (UniProt Q13015), the log2 fold change is -0.018.
Same read-out and setting: then LRCH3 (UniProt Q96II8), with 0.047; and KNOP1 (UniProt Q1ED39), with -0.011; and MRPL46 (UniProt Q9H2W6), with -0.01.
Still for that read-out and setting: then LPIN1 isoform 7 (UniProt Q14693), with -0.046; and MAPK12 (UniProt P53778), with -0.026.
As to LSG1 (UniProt Q9H089), the log2 fold change is 0.036.
Same read-out and setting: then MBOAT2 (UniProt Q6ZWT7), with 0.014; and MAPKAPK5 (UniProt Q8IW41), with -0.045; and LRWD1 (UniProt Q9UFC0), with -0.002.
MPI (UniProt P34949): the log2 fold change is 0.045.
The same measure, in the same setting: then MMS19 isoform 8 (UniProt Q96T76), with -0.019; and MRPL19 (UniProt P49406), with 0.079.
